SMILES strings stand for the structures. The list shows a part of the results. Calls of active or inactive are those of the source. Unless noted, how the calls were made is not given here.

Experiment [1] has as its target Regulator of G-protein signaling 16 (Homo sapiens) (UniProt O15492). Description: small molecules altering RGS protein interactions with GNAO1 – biochemical, multiplexed beads, flow cytometry, RGS4/7/8/16/19, primary screen (AID 1504).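 Further: fluorescently labeled Galpha-o bound to GDP with aluminium fluoride binding biotinylated RGS beads.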 The conditions noted are these: multiplexed bead flow cytometry, measured here: RGS16 interaction, at 10 µM.
In experiment [2] the target is Regulator of G-protein signaling 19 (Homo sapiens) (UniProt P49795). The description is as above. The following applies: multiplexed bead flow cytometry, measured here: RGS19 interaction, at 10 µM.
For experiment [3], the target named is Regulator of G-protein signaling 4 (Homo sapiens) + Guanine nucleotide-binding protein G(o) subunit alpha (Homo sapiens) (UniProt P49798+P09471). The description is as above. The following applies: multiplexed bead flow cytometry, at 10 µM. Background: Flow cytometry measures light scatter and fluorescence of single cells or particles in a stream.
Sequence of Regulator of G-protein signaling 4 (Homo sapiens) + Guanine nucleotide-binding protein G(o) subunit alpha (Homo sapiens) (P09471 whole entry, looked up): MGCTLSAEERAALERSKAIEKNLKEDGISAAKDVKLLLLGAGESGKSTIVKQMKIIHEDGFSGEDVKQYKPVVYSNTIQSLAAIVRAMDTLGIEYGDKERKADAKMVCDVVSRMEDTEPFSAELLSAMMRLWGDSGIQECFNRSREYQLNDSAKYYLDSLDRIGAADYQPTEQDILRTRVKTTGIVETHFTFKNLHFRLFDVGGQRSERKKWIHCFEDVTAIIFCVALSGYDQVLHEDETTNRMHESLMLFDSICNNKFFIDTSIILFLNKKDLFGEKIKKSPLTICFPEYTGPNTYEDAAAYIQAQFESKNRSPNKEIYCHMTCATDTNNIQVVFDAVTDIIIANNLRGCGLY
Sequence of Regulator of G-protein signaling 4 (Homo sapiens) + Guanine nucleotide-binding protein G(o) subunit alpha (Homo sapiens) (P49798 whole entry, looked up): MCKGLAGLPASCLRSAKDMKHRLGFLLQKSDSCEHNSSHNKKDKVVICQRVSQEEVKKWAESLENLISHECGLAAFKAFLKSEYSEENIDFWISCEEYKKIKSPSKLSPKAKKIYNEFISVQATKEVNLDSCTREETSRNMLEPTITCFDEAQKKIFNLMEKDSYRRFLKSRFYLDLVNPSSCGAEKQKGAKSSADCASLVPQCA
The target in experiment [4] is Regulator of G-protein signaling 7 (Homo sapiens) (UniProt P49802). The description is as above. The following applies: multiplexed bead flow cytometry, measured here: RGS7 interaction, at 10 µM.
Experiment [5] addresses Regulator of G-protein signaling 8 (Homo sapiens) (UniProt P57771). The experiment is described as above. The following applies: multiplexed bead flow cytometry, measured here: RGS8 interaction, at 10 µM.
Experiment [6] in a line: interference with biotin-avidin bead interaction – biochemical, flow cytometry, bead-based, counter-screen for RGS protein interaction modulators (AID 1783;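 active means inhibition above 50%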;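 further: median green fluorescence of gated singlet beads compared with DMSO control wells; 0% = DMSO wells and 100% = complete loss of bead fluorescence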). The following applies: streptavidin beads, fluorescein-biotin binding; at 10 µM, stronger effect = higher value.
Experiment [7] addresses Guanine nucleotide-binding protein G(o) subunit alpha (Homo sapiens) (UniProt P09471). In words: retest of RGS8-Galphao interaction hits – biochemical, multiplexed bead flow cytometry, single concentration, confirmation (AID 1836; in the data active means binding response below about 72% or above about 130%; inactive means in between;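 further: Galphao activated as GDP AlF4 complex before binding bead RGS8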). The conditions noted are these: bead-based flow cytometry RGS8-Galphao binding, fluorescence; at 10 µM; actives lie on both sides.
Experiment [8] shares this target. In words: retest of RGS7-Galphao interaction hits – biochemical, multiplexed bead flow cytometry, single concentration, confirmation (AID 1837; in the data active means response below about 75% or above about 130%; inactive means in between;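 further: fluorescent Galphao activated with GDP and aluminum fluoride binding bead-coupled RGS7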). The following applies: bead-based flow cytometry RGS7-Galphao binding; at 10 µM; actives lie on both sides.
In experiment [9] the target is Regulator of G-protein signaling 16 (Homo sapiens) + Guanine nucleotide-binding protein G(o) subunit alpha (Homo sapiens) (UniProt O15492+P09471). In words: RGS16 and Galphao interaction regulators – biochemical, single concentration, multiplexed bead flow cytometry, confirmation (AID 1838; in the data active means response below about 74% or above about 130%; inactive means in between;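 further: Galphao activated as the GDP aluminium fluoride complex binding bead-coupled RGS16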). The conditions noted are these: bead-based flow cytometry, at 10 µM, actives lie on both sides.
Sequence of Regulator of G-protein signaling 16 (Homo sapiens) + Guanine nucleotide-binding protein G(o) subunit alpha (Homo sapiens) (O15492 whole entry, looked up): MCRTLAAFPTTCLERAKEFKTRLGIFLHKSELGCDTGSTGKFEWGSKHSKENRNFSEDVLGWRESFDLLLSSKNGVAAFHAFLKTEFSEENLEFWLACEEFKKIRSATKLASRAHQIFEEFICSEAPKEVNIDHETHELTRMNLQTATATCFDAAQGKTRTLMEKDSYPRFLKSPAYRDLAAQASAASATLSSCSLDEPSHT
Sequence of Regulator of G-protein signaling 16 (Homo sapiens) + Guanine nucleotide-binding protein G(o) subunit alpha (Homo sapiens) (P09471 whole entry, looked up): as the sequence (P09471 whole entry, looked up) above

For experiment [10], the target named is Guanine nucleotide-binding protein G(o) subunit alpha (Homo sapiens) (UniProt P09471). Description: RGS4 and Galphao interaction regulators – biochemical, single concentration, multiplexed bead flow cytometry, confirmation (AID 1840; in the data active means binding response below about 74% or above about 130%; inactive means in between). The conditions noted are these: at 10 µM, actives lie on both sides.
Sequence of Guanine nucleotide-binding protein G(o) subunit alpha (Homo sapiens) (P09471 whole entry, looked up): as above
The target in experiment [11] is Guanine nucleotide-binding protein G(o) subunit alpha (Homo sapiens) + Regulator of G-protein signaling 19 (Homo sapiens) (UniProt P09471+P49795). In words: RGS19 interaction with Gαo, hit retest – biochemical, single point, multiplexed bead flow cytometry, confirmation (AID 1841; in the data active means response below about 50% or above about 160%; inactive means in between;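 further: 100% = no compound control and 0% = blank background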). The conditions noted are these: bead-based flow cytometry RGS19-Galphao binding; at 10 µM; actives lie on both sides.
Sequence of Guanine nucleotide-binding protein G(o) subunit alpha (Homo sapiens) + Regulator of G-protein signaling 19 (Homo sapiens) (P09471 whole entry, looked up): as above
Sequence of Guanine nucleotide-binding protein G(o) subunit alpha (Homo sapiens) + Regulator of G-protein signaling 19 (Homo sapiens) (P49795 whole entry, looked up): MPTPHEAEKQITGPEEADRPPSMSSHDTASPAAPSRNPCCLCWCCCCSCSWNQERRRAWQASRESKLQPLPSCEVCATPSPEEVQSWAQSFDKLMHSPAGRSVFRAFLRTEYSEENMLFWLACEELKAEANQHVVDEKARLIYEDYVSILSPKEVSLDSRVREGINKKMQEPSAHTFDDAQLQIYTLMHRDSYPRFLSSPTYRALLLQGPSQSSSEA

Experiment [12] addresses Ras-related C3 botulinum toxin substrate 1 (Homo sapiens) (UniProt P63000). In words: inhibition of wildtype Rac1 nucleotide loading – biochemical, multiplex bead flow cytometry, dose response (AID 1340;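 active means dose curve with midpoint inside tested range, moderate steepness, plateau gap beyond fit error, low compound glow and bead-link interference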). The conditions noted are these: GST-Rac1 beads, Bodipy-FL-GTP binding; at 100 µM (top of the series) unless noted.

As usually defined, the inhibition is the change of the read-out against control, counted positive when it falls. For the molecule `COc1ccc(CCC(=O)OCC(=O)Nc2ccc(C)c(S(=O)(=O)N(C)C)c2)cc1`, in experiment [1], the RGS16–Galpha-o binding response stood at 69.9%. The RGS19–Galpha-o binding response in experiment [2] was -376%. Moreover, the RGS4–Galpha-o binding response in [3] was 84.4% (active). Further, the RGS7–Galpha-o binding response in [4] was 45.2%. In experiment [5], this molecule returned an RGS8–Galpha-o binding response of 57.7%. For the same molecule, the inhibition in experiment [6] is 2.5% (inactive). The figures for the binding response (% of control) in [7] and in experiment [10] were 104% (inactive) and 103% (inactive), respectively. For the same molecule, the response (percent of control binding) is 104% (inactive) in experiment [8] and 100% (inactive) in experiment [11]. Also, the response (% of control binding) in experiment [9] was 104% (inactive).
Regarding `CC1(C)C=C2[C@H]3CC[C@@H]4[C@@]5(C)CCC(=O)C(C)(C)[C@@H]5CC[C@@]4(C)[C@]3(C)CC[C@@]2(C(=O)O)CC1`, the RGS16–Galpha-o binding response in [1] was determined as 267%. The RGS19–Galpha-o binding response in [2] is -110%. Besides, the RGS4–Galpha-o binding response in experiment [3] was 119% (active). The RGS7–Galpha-o binding response in experiment [4] turned out to be 114%. For the same molecule, the RGS8–Galpha-o binding response in experiment [5] came to 134%. For the same molecule, in [6], the inhibition was 0.1% (inactive). For the same molecule, the values for the binding response (% of control) in experiment [7] and in experiment [10] were 107% (inactive) and 94.2% (inactive), respectively. For the same molecule, the values for the response (percent of control binding) in [8] and in [11] were 81.6% (inactive) and 68.7% (inactive), respectively. In addition, the response (% of control binding) in experiment [9] is 107% (inactive).
As to `COc1cc(C(=O)Nc2cc(C(F)(F)F)ccc2N2CCOCC2)ccc1O`, the RGS16–Galpha-o binding response in experiment [1] was 9.57%. The RGS19–Galpha-o binding response in experiment [2] is 135%. Besides, the RGS4–Galpha-o binding response in experiment [3] was 79.2% (active). For the same molecule, the RGS7–Galpha-o binding response in [4] stood at 84.8%. In experiment [5], this molecule had an RGS8–Galpha-o binding response of 70.4%. Besides, the inhibition in [6] was 0.3% (inactive). Moreover, the binding response (% of control) in experiment [7] was 104% (inactive); in [10] it was 97.9% (inactive). The response (percent of control binding) in [8] was 102% (inactive); in experiment [11], 86.5% (inactive). Also, in experiment [9], the response (% of control binding) was 98.8% (inactive).
In experiment [12], `COc1cc(OC)c(-c2c3cc(O)c(=O)cc-3oc3cc(O)c(O)cc23)cc1OC` registered a GTP binding signal, raw median fluorescence (lower = inhibition) (MCF (arbitrary fluorescence units)) of 480.
Take `CCn1c(CSCc2c(Cl)cccc2Cl)n[nH]c1=S`: in experiment [1], the RGS16–Galpha-o binding response was 46.1%. The RGS19–Galpha-o binding response in [2] was determined as 1140%. The RGS4–Galpha-o binding response in experiment [3] was 55.9% (active). In addition, the RGS7–Galpha-o binding response in [4] was -29.3%. The RGS8–Galpha-o binding response in [5] turned out to be 55.5%. The inhibition in experiment [6] is 1.4% (inactive). Besides, the figures for the binding response (% of control) in experiment [7] and in experiment [10] were 89% (inactive) and 94.2% (inactive), respectively. For the same molecule, the response (percent of control binding) was 89.5% (inactive) in [8] and 83.5% (inactive) in [11]. The response (% of control binding) in experiment [9] was 88.1% (inactive).
With `CCOC(=O)CSc1nc2c(c(=O)n(Cc3ccccc3Cl)c(=O)n2C)n1C`, the RGS16–Galpha-o binding response in [1] is -55.5%. In addition, the RGS19–Galpha-o binding response in experiment [2] was 98.5%. The RGS4–Galpha-o binding response in experiment [3] is 74.3% (active). Besides, in [4], the RGS7–Galpha-o binding response is 88.1%. In experiment [5], the RGS8–Galpha-o binding response was 78.5%. Also, the inhibition in experiment [6] is 0.8% (inactive). Besides, the binding response (% of control) in experiment [7] is 95.8% (inactive); in experiment [10], 94.7% (inactive). Also, the response (percent of control binding) is 99.8% (inactive) in experiment [8] and 87.7% (inactive) in experiment [11]. Moreover, the response (% of control binding) in experiment [9] is 99.1% (inactive).
